Data on 90 compounds can be found in PubChem BioAssay AID588497 (NMMLSC, 2011).

Screen size: about 360,000 compounds; about 780 (0.22%) were called active. About 4% were inconclusive and are not listed. No stated cut-off is given here; in the data, active means inhibition above about 35% (passing the limit was not always enough); inconclusive means no clear call, values can overlap the other calls. For the sample, actives were picked, then their nearest neighbours and some compounds at random.

In this assay the test system is Botulinum neurotoxin type F light chain protease (Clostridium botulinum). Briefly: BoNT/F light chain protease inhibitors, primary screen, biochemical, flow cytometry, MLPCN library (AID 588497). Further: plate controls were buffer without enzyme for full effect and enzyme alone for no effect. The following applies: Multiplex microsphere protease cleavage assay, at 10 µM, stronger effect = higher value. (In general: A flow cytometer gives signals particle by particle.)
The term inhibition denotes the relative decrease from the control value, in per cent. `CCc1c(C)nc(N2CCN(Cc3ccccc3)CC2)[nH]c1=O`: the inhibition is 6.6% (inactive).
With `NC(c1csc(NC(=O)Nc2ccccc2Oc2ccccc2)n1)c1ccccc1Cl` (stereo not given) the figure was -12.1% (inactive); with `Cc1ccc2[nH]cc(CCNC(=O)c3ccc([N+](=O)[O-])cc3)c2c1`, -0.3% (inactive).
With `O=C(Nc1nnc(SCc2c(Cl)cccc2Cl)s1)C1CCCO1` (stereo not given) the figure was -21.4% (inactive); with `CCN1CCN(C(C(=O)NC2CCCC2)c2cc3c(cc2[N+](=O)[O-])OCO3)CC1` (stereo not given), 35.9% (active); with `CN1CCN(c2ccc(NC(=O)c3cc(Cl)c4c(c3)OCCO4)cc2)CC1`, -0.9% (inactive).
Regarding `C=CCOCCN(C)C1=NS(=O)(=O)c2ccccc21`, the inhibition is -7.4% (inactive).
With `O=C(NCCN1CCOCC1)c1ccccc1N1C(=O)[C@@H]2Cc3c([nH]c4ccccc34)C(c3cccc(Cl)c3)N2C1=O` (stereo not given in full) the figure was -6.1% (inactive); with `COc1cc(/C=C/C(=O)N2c3ccccc3Sc3ccc(C(F)(F)F)cc32)cc(OC)c1OC`, -24.7% (inactive).
For `CCOc1ccc(CCN2C(=S)N([C@@H](CC(C)C)CN3CCC[C@@H]3CN3C(=S)NC[C@@H]3Cc3ccc(O)cc3)C[C@@H]2CC(C)C)cc1`, the inhibition is -7.7% (inactive).
With `CCOCCn1c(-c2ccccc2)nc2ccccc21` the figure was 65.4% (active).
With `OC(c1ccccc1)(c1ccccc1)C1CCN(CCCOc2ccccc2)CC1` the figure was 0.4% (inactive); with `COC(=O)CNc1nc(Cl)nc(N2CCC(C)CC2)n1`, -7.3% (inactive); with `COc1cc2cc(CN(CCN3CCCC3)C(=O)Nc3ccccc3Cl)c(=O)[nH]c2cc1OC`, 56.9% (active).
For the compound `COc1nc(NC2CCCCC2)nc(N2CCCCCC2)n1`, the inhibition is 8.2% (inactive).
For the compound `CCC/C(C)=N\Nc1nc2c(c(=O)n(C)c(=O)n2C)n1C`, the inhibition is 46.4% (active).
With `Cc1cccc(C)c1Cn1c(C)c(C(=O)NCc2cccc(Cl)c2)sc1=O` the figure was -3.1% (inactive); with `COc1ccc(-c2cc3nc(NCCOc4ccccc4)ccn3n2)cc1`, -7% (inactive).
With `COc1ccc(-c2cc(NC=O)c3ncc(-c4cc(OC)c(OC)c(OC)c4)n3c2)c(OC)c1` the figure was -7.7% (inactive).
With `CC(=O)Nc1ccc(CNc2nc(NCCN(C)C)nc3cc(-c4ccccc4)sc23)cc1` the figure was -18.9% (inactive); with `Cc1c(NC(=O)c2c([N+](=O)[O-])cnn2C)c(=O)n(-c2ccccc2)n1C`, -13.3% (inactive).
On to `CCOc1ccc(CNC(=O)C2CCCN(c3nnc(C)c4c(C)n(-c5ccccc5)nc34)C2)cc1` (stereo not given), for which the inhibition was 10.7% (inactive).
Regarding `CC(=O)Oc1ccc(NC(=O)CCC2CCCCC2)c(C(=O)O)c1`, the inhibition was 37.7% (active).
For the compound `C=CCn1c(SCc2c(C)noc2C)nc2sc3c(c2c1=O)CCC(C)C3` (stereo not given), the inhibition was -1.6% (inactive).
Regarding `CNS(=O)(=O)c1cccc(C(=O)NC2CCCc3ccccc32)c1` (stereo not given), the inhibition is 2.8% (inactive).
With `NCCCNC(=S)NCCCN(Cc1ccc(Cl)cc1)c1ccc(Br)cn1` the figure was -47.9% (inactive); with `Fc1cccc(Cc2c(-c3ccc(Cl)cc3)nc3ccc(Cl)cn23)c1`, -6% (inactive).
With `Cc1nc2c(OCC(=O)C(C)(C)C)cccn2c1N(C)Cc1cccs1` the figure was 4.6% (inactive); with `Cc1c(NC(=O)c2cccnc2)c(=O)n(-c2ccccc2)n1C`, 58.9% (active).
Regarding `COc1cc(F)ccc1-c1cc(C(=O)NCC2CCCCC2)[nH]n1`, the inhibition is -7.3% (inactive).
As for `Clc1cccc(Cc2c(-c3cccc(Cl)c3)nc3ccc(Cl)cn23)c1`, the inhibition is -3.7% (inactive).
As to `Cc1cc(Cl)ccc1-c1nc(NCCN(C)C)nc2ccsc12`, the inhibition is -4.9% (inactive).
`OC(c1ccc(Cl)cc1)c1ncc(-c2ccc(Cl)cc2)[nH]1` (stereo not given): the inhibition was -8.9% (inactive).
With `CC1(C(=O)NCc2cccc3ccccc23)CCN1Cc1ccc(-c2ccccc2)o1` (stereo not given) the figure was -9.6% (inactive).
With `CCOc1ccc(/C=C(/C#N)c2nnc(N3CCOCC3)n2-c2ccccc2)cc1OC` the figure was -9.5% (inactive); with `O=C1/C(=C/c2ccc(F)cc2)SC(=S)N1NS(=O)(=O)c1ccccc1`, 0.7% (inactive).
In the case of `CCc1nc2ccccc2n(CCOCCOCCn2c(=O)c(CC)nc3ccccc32)c1=O`, the inhibition was -0.5% (inactive).
With `Cn1c(=O)c2c(nc(NCc3ccccc3)n2CC(N)=O)n(C)c1=O` the figure was -8.9% (inactive); with `CN(C)c1ccc(/C=C2\NC(=S)N(Cc3ccccc3)C2=O)cc1`, 35.7% (active).
As for `O=C(CNC(=O)c1ccccc1F)c1ccc(Br)cc1`, the inhibition is -24.7% (inactive).
In the case of `NC(Cc1ccccc1)c1csc(Nc2cc(Oc3ccccc3)ncn2)n1` (stereo not given), the inhibition was -21.7% (inactive).
With `Cc1ccc2[nH]cc(CCNC(=O)C3CCCCC3)c2c1` the figure was 50% (active).
With `CCc1nc2c(OCc3ccc(Cl)cc3Cl)cccn2c1N(C)C(=O)C(C)C` the figure was -7.2% (inactive).
With `CC=CCn1c(SCCCc2ccccc2)nc2c1c(=O)[nH]c(=O)n2C`, the inhibition is -3.4% (inactive).
Consider `CC(=O)Nc1cccc(-c2cc(NC=O)c3ncc(-c4ccc(F)c(Cl)c4)n3c2)c1`, for which the inhibition was -9.5% (inactive).
With `CC(C)C[C@H]1CNC(=S)N1C[C@H]1CCCN1C[C@H](Cc1ccc(O)cc1)N1C[C@H](Cc2ccc(O)cc2)N(CC2CCCCC2)C1=S` the figure was -11% (inactive).
With `O=C(C[n+]1cc(Br)cc2ccccc21)c1ccc(F)cc1` the figure was 41.8% (active); with `CN1CCN(c2ccc(NC(=O)c3ccc4c(c3)[nH]c(=O)n4Cc3ccc(F)cc3)cc2)CC1`, -37.9% (inactive).
With `CCc1nc2ccc(C(=O)NCc3ccc(OC)cc3)cn2c1N(CC)Cc1cccc(Br)c1` the figure was -5.2% (inactive); with `OC(c1ccccc1)c1nc(/C=C/c2ccc(C(F)(F)F)cc2)cs1` (stereo not given), -10.4% (inactive).
Turning to `CC(O)c1nc2c(c(=O)n(C)c(=O)n2C)n1C` (stereo not given), the inhibition is 7.6% (inactive).
With `CN(C)C1CN(Cc2cn(Cc3ccccc3)nn2)S(=O)(=O)C1` (stereo not given) the figure was -1.7% (inactive); with `CCOCCn1c(C(C)C)nc2ccccc21`, 2.9% (inactive); with `CCc1ccc(OC2(C)CCN(CCOc3ccc(C)cc3)C2)cc1` (stereo not given), -9.6% (inactive).
With `CC(C)Oc1ccc(C(=O)Nc2cc(=O)n(C)c(=O)n2C)cc1` the figure was -0.5% (inactive); with `CC(=O)Nc1cccc(-c2ccnc3c2CC(C)(C(=O)NCc2ccccc2)O3)c1` (stereo not given), -1.6% (inactive); with `Cc1cc2nc(-c3ccc(Cl)cc3)c(Cc3cccc(F)c3)n2c(C)c1Br`, -1.2% (inactive).
With `CCCn1nnc2sc3c(c2c1=O)CCC(C)C3` (stereo not given) the figure was -1.8% (inactive); with `CN1CCN(c2ccc(NC(=O)c3ccccc3)cc2)CC1`, 38.8% (active); with `CN(C(=O)C1CCOC1)c1nnc(-c2cccnc2)s1` (stereo not given), 6.9% (inactive).
Take `O=C(CC[C@H]1O[C@@H](n2ccc(=O)[nH]c2=O)[C@H](O)[C@@H]1O)N[C@H](Cc1ccccc1)C(=O)NCCCN1CCCC1=O`: the inhibition was 1.4% (inactive).
Turning to `O=C(O)c1cc(S(=O)(=O)NC2CCCc3ccccc32)ccc1O` (stereo not given), the inhibition is 49% (active).
Regarding `COc1ccc(CC(N)c2csc(NC(=O)Nc3ccc(C(C)C)cc3)n2)cc1` (stereo not given), the inhibition is -11.1% (inactive).
With `Cc1nc2c(OCc3ccc(Cl)cc3)cccn2c1N(C)Cc1cccs1` the figure was -1.1% (inactive); with `COc1ccc(-c2cc(NC(C)=O)c3ncc(-c4cc(OC)c(OC)c(OC)c4)n3c2)cn1`, 2.1% (inactive).
With `O=C(NC(c1ccc(Cl)cc1)c1cnccn1)C1CCN(Cc2ccc(Cl)cc2)CC1` (stereo not given), the inhibition is -2.2% (inactive).
On to `CC1Cc2ccccc2N1C1=CC(=O)CC(C)(C)C1` (stereo not given), for which the inhibition is -1.7% (inactive).
With `CC1CN(Cc2ccccc2)C(=S)NC1=O` (stereo not given) the figure was 0.1% (inactive).
With `CCCCCc1c(C)nc(N2CCN(Cc3ccc4c(c3)OCO4)CC2)[nH]c1=O` the figure was 39.2% (active).
`CCCCC(=O)N(C)c1c(CC)nc2c(OCc3ccc(Cl)cc3Cl)cccn12`: the inhibition was -1.2% (inactive).
With `CN(Cc1ccccc1F)c1cc2c(c3c1ccn3C)C1CCC2O1` (stereo not given) the figure was 3.2% (inactive); with `CCCc1c(-c2ccccc2F)ncn1Cc1ccccc1OC`, -10.4% (inactive); with `COc1ccc(-c2ccc(C(=O)NCCN3CCOCC3)c3occc23)c(C)c1`, -4.4% (inactive).
With `CCCCCc1c(Cc2ccccc2)ncn1CCc1ccccc1OC` the figure was -7% (inactive); with `CCOC(=O)c1ccc(-c2ccc3ncnc(N(C)Cc4sccc4C)c3c2)o1`, 6.1% (inactive).
Turning to `CCCCc1c(-c2ccc(Cl)cc2)ncn1CCc1ccccc1OC`, the inhibition was 0.1% (inactive).
With `Cc1nc2c(OCc3ccc(Cl)cc3Cl)cccn2c1N(C)CC1CC1` the figure was -6% (inactive).
For `COc1ccccc1-n1c(-c2cc(-c3ccco3)[nH]n2)n[nH]c1=S`, the inhibition is 40.9% (active).
With `CCCNC(=O)c1cc2c(c(-c3cccc(-c4ccc(C#N)cc4)c3)n1)[C@@H](CCO)N(C(=O)CC)C2` the figure was -8.6% (inactive); with `CCC(c1nnnn1-c1ccc2c(c1)OCCO2)N1CCN(c2ccc(C(F)(F)F)cn2)CC1` (stereo not given), 6.4% (inactive); with `O=C(Nc1nnc(C2CC2)s1)c1ccccn1`, -19.8% (inactive).
For `Cc1ccc(C(=O)COc2cccc(NC(=O)c3ccco3)c2)cc1`, the inhibition was 44.6% (active).
With `CC(=O)c1cccc(-c2cnc3c(NC=O)cc(-c4ccccc4Oc4ccccc4)cn23)c1` the figure was -5.9% (inactive); with `O=C(Nc1nnc([C@H]2C[C@H](O)[C@@H](CO)O2)s1)c1cccc(Cl)c1`, 2.2% (inactive).
With `O=C(Nc1ccc(-c2nnc(-c3ccccc3)o2)cc1)C1CCCO1` (stereo not given) the figure was -1.7% (inactive); with `CC1(C(=O)NCc2ccc(F)c(F)c2)Cc2c(-c3ccc4c(c3)OCO4)ccnc2O1` (stereo not given), -7.8% (inactive); with `CC(C)C[C@H]1CNC(=O)C(=O)N1C[C@H]1CCCN1C[C@H](Cc1ccc(O)cc1)N1C[C@H](CC(C)C)N(CC2CCCCCC2)C(=O)C1=O`, -9.5% (inactive).
With `NC(c1csc(NC(=O)Nc2cccc(C(F)(F)F)c2)n1)C1CCCCC1` (stereo not given) the figure was -35.6% (inactive); with `c1ccc(Cc2c(-c3ccco3)nc3c4ccccc4ccn23)cc1`, 4.5% (inactive).
In the case of `CC(C)Cc1nnc(NC(=O)CCC(=O)Nc2ccc3cn[nH]c3c2)s1`, the inhibition is 43.7% (active).
